Data published in paper PMC7826789 (International Journal of Molecular Sciences, 2021).

tested on: PRKD1

Kinases covered, PRKD1:
Cc1cccc(-c2cc(Nc3ccncc3)c3ccccc3n2)n1 [GSK223675]
C[C@@H]1CCNC(=O)c2cc3ccc(C(=O)Nc4nc5ccccc5n4CCCN(C)C)cc3n21 [BI00645435]
COc1ccc2nc(-c3cccc(C)n3)nc(Nc3ccncc3)c2c1 [GSK204919]
Cc1cccc(-c2nc(Nc3ccncc3)c3ccccc3n2)n1 [GW855857]
